Where “and” joins values, the source holds several entries; their conditions need not be identical. Equal values may be shown once. Out of some 5,500 compounds screened, about 2,000 (36%) were called active. About 18% were inconclusive and are not listed. Cut-off read from the data, not from the text of the source: active = normalized growth mostly below about 0.91 (no sharp cut-off); inconclusive = no clear call, values can overlap the other calls; inactive = mostly above about 0.92. Some of the results follow.
Test: chemical genetic growth profiling, strain panel (AID 1159580);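 note: tested at 20 µM; growth read once vehicle control cultures reached saturation at 30 °C; 1 = growth at the plate median or of vehicle wells; lower values mean less growth of the strain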
Conditions: growth OD

Measured: normalized growth

CC(C[N+](C)(C)C)OC(N)=O (centres undefined)
inactive: S. cerevisiae deletion strains, locus YJR066W, strain TOR1, hits give low values 0.993 | S. cerevisiae deletion strains, locus YKL009W, strain mrt4, hits give low values 0.934 | S. cerevisiae deletion strains, locus YKL068W, hits give low values 0.991 | S. cerevisiae deletion strains, locus YKL085W, strain MDH1 (second series), hits give low values 0.996 | S. cerevisiae deletion strains, locus YKL085W, strain MDH1, hits give low values 0.996 | S. cerevisiae deletion strains, locus YKL160W, strain elf1, hits give low values 1.01 | S. cerevisiae deletion strains, locus YKL190W, strain CNB1, hits give low values 1 | S. cerevisiae deletion strains, locus YKR001C, strain vps1, hits give low values 0.96 | S. cerevisiae deletion strains, locus YKR026C, strain gcn3, hits give low values 1.02 | S. cerevisiae deletion strains, locus YKR091W, strain srl3, hits give low values 1.02 | S. cerevisiae deletion strains, locus YLL001W, strain dnm1, hits give low values 1.03 | S. cerevisiae deletion strains, locus YLL026W, hits give low values 1.01 | S. cerevisiae deletion strains, locus YLL041C, strain sdh2, hits give low values 1.04 | S. cerevisiae deletion strains, locus YLR027C, strain aat2, hits give low values 1.03 | S. cerevisiae deletion strains, locus YLR039C, strain RIC1, hits give low values 0.952 | S. cerevisiae deletion strains, locus YLR058C, strain SHM2, hits give low values 0.991 | S. cerevisiae deletion strains, locus YLR102C, strain apc9, hits give low values 0.983 | S. cerevisiae deletion strains, locus YLR113W, strain HOG1, hits give low values 0.957 | S. cerevisiae deletion strains, locus YLR221C, strain rsa3, hits give low values 1.04 | S. cerevisiae deletion strains, locus YLR258W, strain gsy2, hits give low values 1.04 | S. cerevisiae deletion strains, locus YLR262C, strain YPT6 (second series), hits give low values 1.02 | S. cerevisiae deletion strains, locus YLR262C, strain YPT6, hits give low values 0.939 | S. cerevisiae deletion strains, locus YLR268W, strain sec22, hits give low values 0.973 | S. cerevisiae deletion strains, locus YLR320W, strain mms22, hits give low values 1.03 | S. cerevisiae deletion strains, locus YLR330W, strain CHS5, hits give low values 0.994 | S. cerevisiae deletion strains, locus YLR342W, strain FKS1 (second series), hits give low values 1.06 | S. cerevisiae deletion strains, locus YLR342W, strain FKS1, hits give low values 1.02 | S. cerevisiae deletion strains, locus YLR357W, strain rsc2, hits give low values 1.02 | S. cerevisiae deletion strains, locus YLR370C, strain arc18, hits give low values 1.03 | S. cerevisiae deletion strains, locus YLR371W, strain rom2, hits give low values 0.976 | S. cerevisiae deletion strains, locus YLR384C, strain iki3, hits give low values 1.03 | S. cerevisiae deletion strains, locus YLR418C, strain cdc73, hits give low values 0.953 | S. cerevisiae deletion strains, locus YML016C, strain PPZ1, hits give low values 0.995 | S. cerevisiae deletion strains, locus YML032C, strain rad52, hits give low values 0.983 | S. cerevisiae deletion strains, locus YML120C, strain ndi1, hits give low values 1.03 | S. cerevisiae deletion strains, locus YML124C, strain tub3, hits give low values 0.986 | S. cerevisiae deletion strains, locus YMR058W, strain fet3, hits give low values 1.03 | S. cerevisiae deletion strains, locus YMR078C, strain ctf18, hits give low values 0.97 | S. cerevisiae deletion strains, locus YMR125W, strain sto1, hits give low values 1.05 | S. cerevisiae deletion strains, locus YMR129W, hits give low values 1.03 | S. cerevisiae deletion strains, locus YMR205C, strain PFK2, hits give low values 0.998 | S. cerevisiae deletion strains, locus YMR223W, strain ubp8, hits give low values 0.987 | S. cerevisiae deletion strains, locus YMR231W, strain pep5, hits give low values 1.02 | S. cerevisiae deletion strains, locus YMR307W, strain GAS1, hits give low values 1.09 | S. cerevisiae deletion strains, locus YNL067W, strain RPL9B, hits give low values 0.98 | S. cerevisiae deletion strains, locus YNL071W, strain lat1, hits give low values 1.01 | S. cerevisiae deletion strains, locus YNL128W, strain TEP1, hits give low values 0.975 and 0.99 | S. cerevisiae deletion strains, locus YNL153C, strain GIM3, hits give low values 0.995 | S. cerevisiae deletion strains, locus YNL175C, strain NOP13, hits give low values 0.997 | S. cerevisiae deletion strains, locus YNL183C, strain NPR1, hits give low values 0.96 | S. cerevisiae deletion strains, locus YNL197C, strain WHI3, hits give low values 1 | S. cerevisiae deletion strains, locus YNL209W, strain ssb2, hits give low values 1.03 | S. cerevisiae deletion strains, locus YNL224C, strain SQS1, hits give low values 0.995 | S. cerevisiae deletion strains, locus YNL233W, strain BNI4, hits give low values 0.999 | S. cerevisiae deletion strains, locus YNL248C, strain rpa49, hits give low values 1.01 | S. cerevisiae deletion strains, locus YNL250W, strain rad50, hits give low values 1 | S. cerevisiae deletion strains, locus YNL271C, strain bni1, hits give low values 0.973 | S. cerevisiae deletion strains, locus YNL298W, strain CLA4, hits give low values 0.976 | S. cerevisiae deletion strains, locus YNL307C, strain MCK1, hits give low values 0.97 | S. cerevisiae deletion strains, locus YNL322C, strain KRE1 (second series), hits give low values 1.01 | S. cerevisiae deletion strains, locus YNL322C, strain KRE1, hits give low values 0.992 | S. cerevisiae deletion strains, locus YNR049C, strain mso1, hits give low values 1.01 | S. cerevisiae deletion strains, locus YNR052C, strain pop2, hits give low values 0.982 | S. cerevisiae deletion strains, locus YOL006C, strain TOP1, hits give low values 1.02 | S. cerevisiae deletion strains, locus YOL012C, strain htz1 0.744 | S. cerevisiae deletion strains, locus YOL147C, strain pex11, hits give low values 0.987 | S. cerevisiae deletion strains, locus YOR001W, strain rrp6, hits give low values 1.03 | S. cerevisiae deletion strains, locus YOR061W, strain CKA2, hits give low values 0.99 | S. cerevisiae deletion strains, locus YOR069W, strain VPS5, hits give low values 0.987 | S. cerevisiae deletion strains, locus YOR070C, strain gyp1, hits give low values 1.03 | S. cerevisiae deletion strains, locus YOR080W, strain dia2, hits give low values 1.04 | S. cerevisiae deletion strains, locus YOR083W, strain WHI5 (second series), hits give low values 0.996 | S. cerevisiae deletion strains, locus YOR083W, strain WHI5, hits give low values 0.976 | S. cerevisiae deletion strains, locus YOR106W, strain vam3, hits give low values 1.05 | S. cerevisiae deletion strains, locus YOR136W, strain idh2, hits give low values 0.968 | S. cerevisiae deletion strains, locus YOR144C, strain elg1, hits give low values 0.985 | S. cerevisiae deletion strains, locus YOR184W, strain ser1, hits give low values 0.976 | S. cerevisiae deletion strains, locus YOR231W, strain MKK1, hits give low values 0.979 | S. cerevisiae deletion strains, locus YOR265W, strain rbl2, hits give low values 1.02 | S. cerevisiae deletion strains, locus YOR270C, strain vph1, hits give low values 1.05 | S. cerevisiae deletion strains, locus YOR290C, strain snf2, hits give low values 1.02 | S. cerevisiae deletion strains, locus YOR316C, strain cot1, hits give low values 0.977 | S. cerevisiae deletion strains, locus YPL051W, strain arl3, hits give low values 1.02 | S. cerevisiae deletion strains, locus YPL055C, strain LGE1, hits give low values 0.998 | S. cerevisiae deletion strains, locus YPL078C, strain atp4, hits give low values 1.02 | S. cerevisiae deletion strains, locus YPL106C, strain sse1, hits give low values 1.06 | S. cerevisiae deletion strains, locus YPL240C, strain hsp82, hits give low values 1.02 | S. cerevisiae deletion strains, locus YPL256C, strain CLN2, hits give low values 0.976 | S. cerevisiae deletion strains, locus YPR119W, strain clb2, hits give low values 0.985 | S. cerevisiae deletion strains, locus YPR141C, strain kar3, hits give low values 0.986 | S. cerevisiae deletion strains, locus YPR163C, strain tif3, hits give low values 0.979 | S. cerevisiae deletion strains, locus YPR167C, strain met16, hits give low values 0.98 | S. cerevisiae deletion strains, strain wtn01, hits give low values 1 | S. cerevisiae strains, strain wild type, hits give low values 0.994
